Growth data for 40 compounds are collected here from PubChem BioAssay (NCI).

Compounds without any hit were thinned out: in the full panel of roughly 83,000, 20% have a hit.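 For each line, cells grew in 96-well plates with the test compound present at a single concentration for 48 hours.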 Calls of active or inactive are those of the source.

The subject of the test is HT29 colon. The experiment in a line: NCI-60 one-dose screen, 48 h (100 = growth as untreated, 0 = no growth, -100 = all killed). Particulars: 10 µM unless noted. The method, then: Growth inhibition of the HT29 human tumor cell line is measured as a screen for anti-cancer activity. Cells are grown in 96 well plates and exposed to the test compound for 48 hours. Compounds are tested at a single concentration, which is 10^-5 M for most compounds. The reported endpoint is percent growth (GI% or GIPRCNT), where numbers from 0 - 100% represent growth inhibition, and numbers from -100% - 0 represent cell death. For example, a value of 40 represents 60% growth inhibition. A value of 0 means no net growth occurred over the course of the experiment. A value of -40 indicates 40% of cells at the beginning of the experiment died by the end of the experiment. A value of -100 means all cells are dead at the end of the experiment.
NCI-60 Human Tumor Cell Lines Screen was performed using the standard one-dose NCI protocol, which is described in more detail at https://dtp.cancer.gov/discovery_development/nci-60/default.htm.
Compounds with GIPRCNT values below 10 were considered active. Activity score was based on GIPRCNT using the following formula: […]
Score is 0 for GIPRCNT values of 100 or above, 50 for GIPRCNT values of 0, and 100 for GIPRCNT values of -100.
For the compound `COc1cc(NS(=O)(=O)c2ccc(-c3cnc(C4CC4)o3)cc2)ccc1F`, the growth is 2.64% (active). The result for `CCNCCNc1cc(-c2ccc(C(F)(F)F)cc2)c(C#N)c2nc3ccccc3n12` reads -61.7% (active); that for `COC1=CC(c2ccc[nH]2)=N/C1=C\c1[nH]c(C)c(CC(=O)OCc2ccccc2)c1CCC(=O)OCc1ccccc1`, 0.828% (active); that for `O=S(=O)(Nc1cc(F)cc(Cl)c1)c1ccc(-c2cnc(C3CC3)o2)cc1`, 4.89% (active). On to `NNc1nc(-c2cccnc2)nc2c1sc(=S)n2-c1ccccc1`, for which the growth was 90.3% (inactive). The result for `COc1ccc(/C=N/C2=C(C#N)C(c3ccccc3)c3ccc4ccccc4c3O2)cc1` (stereo not given) reads 6.29% (active); that for `CC1CCc2c(C(=O)Nc3ncc(Cc4cccc([N+](=O)[O-])c4)s3)csc2C1` (stereo not given), 14.9% (inactive); that for `C1CCC([PH+](C2CCCCC2)C2CCCCC2[PH+](C2CCCCC2)C2CCCCC2)CC1.[Au].[CH-]1CCCCC1C1CCCC[N-]1` (stereo not given), 2.8% (active). To `O=C1c2ccc3c4c5ccc(c24)C(=O)N1CCCOCCCCOCCCNCc1ccc(cc1)CNCCCOCCCCOCCCN(C3=O)C5=O` belongs -18.7% (active). To `COc1cc2c(c(OC)c1OC)CCC(c1cccc(NC(=O)c3ccc(Br)cc3)c1)O2` (stereo not given) belongs 77.4% (inactive); to `N#Cc1c(-c2ccc(Cl)cc2)nc(NN2C(=O)c3ccccc3C2=O)nc1N1CCOCC1`, 108% (inactive); to `O=C(/C=C/c1cccc(Cl)c1)c1ccc(Nc2nc(Nc3ccc(F)cc3)nc(Nc3ccc(Cl)cc3)n2)cc1`, 108% (inactive). `Cc1c[n+](Cc2ccc3ccccc3c2)cn1Cc1ccc2ccccc2c1`: the growth was -35.5% (active). Turning to `Fc1cccc(Oc2ccc(Nc3ncnc4ccc(OCCCN5CCOCC5)cc34)cc2Cl)c1`, the growth is 18.2% (inactive). The result for `N=C(N)c1ccc(-c2ccc(-c3ccccc3)o2)cc1` reads -76.5% (active). As for `Oc1c(Br)cc(Br)c2ccc(Cn3cc(-c4ccccc4C(F)(F)F)nn3)nc12`, the growth was 107% (inactive). To `Cn1ccc(=O)c(C(=O)Nc2nsc3ccc([N+](=O)[O-])cc23)c1` belongs 68.2% (inactive); to `CCN(CC)CCn1c2ccc(OC)cc2c2sc3cc(OC)ccc3c(=O)c21`, 0.172% (active).

For the compound `Oc1c(Br)cc(Br)c2ccc(Cn3cc(-c4ccc(C(F)(F)F)cc4)nn3)nc12`, the growth is 59% (inactive). To `O=C(Nc1ccccc1O)c1ccc(CNC(=O)c2sccc2Nc2ccnc(C(F)(F)F)c2)cc1` belongs 53% (inactive); to `Nc1cnc(C(=O)NNc2nc3cc(F)ccc3n3cccc23)cn1`, 35% (inactive); to `O=C(/C=C(/C=C/c1ccc2[nH]ccc2c1)OB(F)F)/C=C/c1ccc2[nH]ccc2c1`, -55.7% (active). As to `C#COc1cccc(Nc2c(C#N)cnc3ncc(NC(=O)CCl)cc23)c1`, the growth was 3.12% [6.25 µM] (active). To `Cc1cn(-c2cc(NC(=O)c3cncc(C#Cc4cnc(N)c5ncccc45)c3)cc(C(F)(F)F)c2)cn1` belongs 35.4% (inactive); to `NS(=O)(=O)c1ccc(N=Nc2c(O)n(Cc3ccccc3)c3ccc(Cl)cc23)cc1`, 94.6% (inactive). For `CCCC/C(CC)=N\NS(=O)(=O)c1ccc([N+](=O)[O-])cc1`, the growth was 106% (inactive). The result for `O=C(/C=C/c1ccccc1)Nc1ncc(Cc2ccccc2Cl)s1` reads 6.09% (active). The result for `CC(=O)/C(=C\c1c(-c2ccccc2)[nH]c2ccccc12)S(C)(=O)=O` reads 4.54% (active); that for `COc1ccc2cc1Oc1ccc(cc1)C[C@H]1c3c(cc4c(c3Oc3cc5c(cc3OC)CCN(C)[C@@H]5C2)OCO4)CCN1C`, 4.38% (active); that for `CC(=O)c1c(C)nc2ccccc2c1/C=C/c1ccc(F)cc1`, 90.7% (inactive).

For the compound `Cc1sc2nc(NCCc3c[nH]c4ccc(Cl)cc34)[nH]c(=O)c2c1C`, the growth was 19.6% (inactive).

As to `COC(=O)CC[C@@H]1O[C@@H](c2cccc(C(F)(F)F)c2)[C@@H](O)[C@H]1O`, the growth was 97.8% (inactive).

On to `CCn1cc(C(=O)NNC(=S)Nc2ccc(C)cc2)c(=O)c2ccc(C)nc21`, for which the growth is 97.5% (inactive).

For `O=C1c2c(c3c4ccccc4[nH]c3c3ccc4ccccc4c23)C(=O)N1CCN1CCNCC1`, the growth was -14.6% (active).

`CC(C)=CC(=O)OCC(=O)O[C@@H]1C[C@]2(C(C)C)O[C@@]1(C)[C@@H]1CC[C@@H](C)[C@H]1[C@@H]2OC(=O)/C=C/c1ccccc1`: the growth was 85.8% (inactive). To `Cc1cc(N2CCCCC2)cc(C)c1-c1csc(NC(=O)c2ccncc2)n1` belongs 69% (inactive). To `OCCn1cc(-c2nc(-c3c[nH]c4ncccc34)cs2)c2cc(F)ccc21` belongs 46.8% (inactive); to `O=C(/C=C/c1cn(-c2ccccc2)nc1-c1ccc(Cl)cc1)c1ccc(F)cc1`, 77% (inactive); to `Clc1cc(Cl)c(Cl)c(-c2nnc(SCc3ccncc3Br)o2)c1`, 102% (inactive). With `CC/C=C\C[C@H](O)C/C=C1/C(=O)C=C[C@@H]1C/C=C\CCCC(=O)N(C)C`, the growth is -71.5% (active).
